According to PubChem BioAssay AID504339 (National Center for Advancing Translational Sciences (NCATS), 2011):
Hit rate of the full screen: of about 390,000 compounds, about 17,000 (4.4%) were called active. Roughly 8% stayed inconclusive and do not appear here. This is one part of a sample in which actives are shown more often than they occur. Calls follow the shape of the dose curve; as a rule, active = well fitted inhibition curve with a large enough effect; inconclusive = small, poorly fitted or top-dose-only effect; inactive = no such curve, though single readings can be large or run the other way.

The compounds below were run against Lysine-specific demethylase 4A (Homo sapiens) (UniProt O75164) (assay: qHTS Assay for Inhibitors of JMJD2A-Tudor Domain). Settings: AlphaScreen JMJD2A-Tudor / H3K4me3 peptide binding; series mostly up to 114 µM; activity change, negative = inhibition: at the top concentration.
Lysine-specific demethylase 4A (Homo sapiens), sequence (O75164 whole entry, looked up, the tested form may be a part): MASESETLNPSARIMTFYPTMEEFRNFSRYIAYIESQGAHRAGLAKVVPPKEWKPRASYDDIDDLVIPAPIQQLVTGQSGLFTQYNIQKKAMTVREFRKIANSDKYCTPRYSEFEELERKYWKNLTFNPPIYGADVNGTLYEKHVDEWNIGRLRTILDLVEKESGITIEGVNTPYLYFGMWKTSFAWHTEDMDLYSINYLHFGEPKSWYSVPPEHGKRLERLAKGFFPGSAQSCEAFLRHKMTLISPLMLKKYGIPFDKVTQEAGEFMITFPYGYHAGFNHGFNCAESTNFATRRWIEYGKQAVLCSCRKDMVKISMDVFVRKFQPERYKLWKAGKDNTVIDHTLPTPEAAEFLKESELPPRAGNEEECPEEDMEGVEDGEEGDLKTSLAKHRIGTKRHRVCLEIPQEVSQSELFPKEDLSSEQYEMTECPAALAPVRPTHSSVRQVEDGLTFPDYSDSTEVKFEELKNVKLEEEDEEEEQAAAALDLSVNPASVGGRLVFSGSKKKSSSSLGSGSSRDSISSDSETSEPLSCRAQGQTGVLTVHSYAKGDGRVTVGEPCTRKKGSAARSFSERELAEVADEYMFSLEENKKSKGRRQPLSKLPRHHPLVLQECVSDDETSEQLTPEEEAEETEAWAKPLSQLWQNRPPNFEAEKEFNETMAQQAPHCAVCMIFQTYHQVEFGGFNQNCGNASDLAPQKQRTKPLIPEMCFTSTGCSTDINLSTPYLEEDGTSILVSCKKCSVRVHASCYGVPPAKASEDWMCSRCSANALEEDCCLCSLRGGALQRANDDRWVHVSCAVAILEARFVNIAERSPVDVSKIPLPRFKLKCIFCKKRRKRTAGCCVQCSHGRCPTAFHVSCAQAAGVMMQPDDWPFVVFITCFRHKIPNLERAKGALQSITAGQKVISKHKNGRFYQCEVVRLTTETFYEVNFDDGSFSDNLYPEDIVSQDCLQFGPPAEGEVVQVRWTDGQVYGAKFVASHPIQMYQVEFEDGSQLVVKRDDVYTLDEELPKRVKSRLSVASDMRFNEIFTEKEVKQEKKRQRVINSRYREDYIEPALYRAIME
% is scaled to controls: 0 for no effect and ±100 for the full control effect; potency is read from the fitted curve at half-maximal effect.
Also: nearly all actives have a fitted effect of over 50% in size.

SMILES | activity change, negative = inhibition | Potency
S=c1c2[nH]cnc2ncn1CCSc1ncnc2nc[nH]c12 | – | 12.6 µM (active)
O=C(N/N=C\c1cccc(Br)c1)c1ccccc1-n1cccc1 | -14.5% (inactive) | –
c1ccc(Cn2nnc3c(N4CCCCC4)ncnc32)cc1 | 16.3% (inactive) | –
COc1cccc(CNCCSc2nnnn2C)c1OCc1ccccc1Cl | -2.24% (inactive) | –
Brc1ccc(OCCn2ccnc2)cc1 | -22.5% (inactive) | –
Cc1cccc(NC(=O)CSCC(=O)Nc2nnc(C3CC3)s2)c1 | -2.27% (inactive) | –
O=C(NCCc1ccc(Cl)cc1)c1ccc2nc(CCc3ccccc3)oc2c1 | -6.71% (inactive) | –
CCOc1ccc(C2/C(=C(/O)c3ccc4c(c3)CC(C)O4)C(=O)C(=O)N2CCCn2ccnc2)cc1 (centres undefined) | -35.2% (inactive) | –
CCOc1ccc(CNCc2c(C(=O)O)c(C)n(Cc3cccc(OC)c3)c2C)cc1OC | -26.2% (inactive) | –
C#CCNc1ccc(C(=O)OCC)cc1 | -6.52% (inactive) | –
CCN(CC)CCCSc1nc2ccccc2s1 | – | 28.2 µM (active)
CCc1nn(CC(=O)NCC(C)c2ccccc2)c(=O)c2cc3occc3n12 (centres undefined) | 1.34% (inactive) | –
O=[N+]([O-])c1ccc(COc2ccccc2CN2CCOCC2)cc1 | -18.1% (inactive) | –
CCOC(=O)COc1cc(OCC(=O)OCC)c2c(=O)cc(-c3ccccc3)oc2c1 | 1.3% (inactive) | –
COc1ccc(CNC(=O)c2ccc3c(O)c(S(=O)(=O)c4ccccc4)c(=O)[nH]c3c2)cc1 | -14.7% (inactive) | –
COc1ccccc1CNc1nc2ccc(Cl)cc2n2cnnc12 | 0.336% (inactive) | –
COc1ccc(-c2cc(C(=O)NC(C(=O)O)C(C)C)c(C)o2)cc1OC (centres undefined) | -11.8% (inactive) | –
COc1ccc(-n2c(=O)[nH]c3cc(C(=O)NCCc4ccc(OC)c(OC)c4)ccc3c2=O)c(OC)c1 | 4.2% (inactive) | –
O=C1CC(Sc2ncn[nH]2)C(=O)N1c1ccccc1 (centres undefined) | – | 39.8 µM (active)
CCOc1cc(C(=O)O)ccc1OCCOc1ccccc1 | -10.9% (inactive) | –
COc1ccc(-c2cn3nc(N4CCCC(C(=O)NCCCOC(C)C)C4)sc3n2)cc1 (centres undefined) | -17.2% (inactive) | –
CCCCN(CCCNC(=O)c1cc(Nc2ccccc2OC)nc2ccccc12)c1ccccc1 | -16% (inactive) | –
O=C(O)c1cccc2c1C(=O)N(C1CCCCC1)C2 | -27.1% (inactive) | –
COC(=O)c1ccc(/C=N/NC(=O)C(=O)N2CCCCCC2)cc1 | 7.78% (inactive) | –
O=C(NCCc1ccc(Cl)cc1)c1cccc(N2CCCC2=O)c1 | -2.78% (inactive) | –

SMILES | activity change, negative = inhibition | Potency
COC(=O)c1ccc(NC(=O)c2cc(S(=O)(=O)N3CCC(C)CC3)cn2C)cc1 | -10.5% (inactive) | –
NC(=O)[C@H]1CC2(CC(c3cccc(NC(=O)[C@H]4CCC(=O)N4)c3)=NO2)CN1C(=O)c1ccccc1C(=O)c1ccccc1 (some centres undefined) | – | 89.1 µM (active)
CCc1ccc(CNCc2c(C(=O)O)n(Cc3ccc(F)cc3Cl)c3cc(OC)ccc23)cc1 | -18.7% (inactive) | –
O=C(Nc1ccccc1[N+](=O)[O-])C1C(c2ccccc2)=C1c1ccccc1 | -11.9% (inactive) | –
Cc1ccc(Cl)cc1NC(=O)C(C)n1nnc2sc(-c3ccccc3)cc2c1=O (centres undefined) | – | 50.1 µM (active)
CCC(=O)N1c2ccccc2CC1C(=O)N1CCN(c2ccccc2F)CC1 (centres undefined) | 17.2% (inactive) | –
COc1ccc(CNC(=O)c2cc3c(-c4ccccc4F)nn(C)c3s2)c(OC)c1 | -20.3% (inactive) | –
Cc1cccc(N2CCN(c3ccc(C(=O)O)cc3NC(=O)c3ccccc3F)CC2C)c1 (centres undefined) | – | 56.2 µM (active)
CC1CCN(CC(O)COc2ccc(C(=O)c3ccccc3)cc2)CC1 (centres undefined) | -12.1% (inactive) | –
S=c1[nH]nc(/C=C/c2ccccc2)o1 | -21% (inactive) | –
O=C(COc1ccccc1)Nc1ccc(F)cc1 | 2.1% (inactive) | –
CCOC(=O)C1Sc2[nH]c(=O)sc2C(c2ccc(Cl)cc2)C1C(=O)OCC (centres undefined) | – | 50.1 µM (active)
Cc1oc2c(c1C(=O)N1CCOCC1)C(=O)c1ccccc1C2=O | -5.52% (inactive) | –
COc1ccc(C)cc1-n1c(-c2ccc(C)cc2)cc2c1CC(C)(C)CC2=O | -27.3% (inactive) | –
COc1ccc(CNc2nnnn2C)cc1 | -6.16% (inactive) | –
Cc1cc(C)n(-c2nnc(N3CCN(c4ccccc4)CC3)nn2)n1 | – | 50.1 µM (active)
CCOc1ccc(NCCC(=O)c2ccc3c(c2)OCO3)cc1 | – | 39.8 µM (active)
CCc1ccc(N(CC)c2ncnc3nc[nH]c23)cc1 | -11.3% (inactive) | –
COc1ccc2c(c1)c(=Cc1ccc(N(C)C)cc1)c1cc(-c3ccccc3)[n+](C)n12 | – | 22.4 µM (active)
O=C(N/N=C/c1cccc(Br)c1)c1ccc(N2CCCC2=O)cc1 | – | 56.2 µM (active)
CCOC(=O)c1ccc(NC(=O)C2CC(=O)N(c3ccc(C(C)C)cc3)C2)cc1 (centres undefined) | -15.4% (inactive) | –
Cc1ccc(S(=O)(=O)NCCSc2ccccc2)cc1[N+](=O)[O-] | -24.5% (inactive) | –
CC1=C(N2CCN(c3ncccn3)CC2)CCC1=O | -10% (inactive) | –
CCC(C)NC(=O)Cn1c(=O)n(-c2ccc(Cl)cc2)c(=O)c2c3c(sc21)CCCC3 (centres undefined) | -4.1% (inactive) | –
C=C1c2c(Cl)ccc(O)c2C(O)=C2C(=O)[C@]3(O)C(O)=C(C(N)=O)C(=O)[C@@H](N(C)C)[C@@H]3[C@@H](O)C12 (some centres undefined) | – | 2 µM (active)

SMILES | activity change, negative = inhibition | Potency
COc1ccc(S(=O)(=O)NCc2cccn2Cc2cccc(C)c2)cc1 | -8.28% (inactive) | –
C/C(CC(=O)NC(C)c1ccccc1)=N\NC(N)=S (centres undefined) | – | 31.6 µM (active)
CC(=O)N1CCc2c(sc(NC(=O)CCS(=O)(=O)c3ccccc3)c2C#N)C1 | -9.72% (inactive) | –
Cc1cccc(OCCSc2nc3ccc(NC(=O)COc4ccccc4C)cc3s2)c1 | 2.32% (inactive) | –
COc1ccccc1-c1ccnc2[nH]n(-c3ccccc3)c(=O)c12 | -30.2% (inactive) | –
Cc1ccc(Nc2nc(Cl)c(C=O)s2)cc1 | 1.05% (inactive) | –
O=C1CCCc2cc(S(=O)(=O)N3CCCC(C(=O)NCc4ccccc4)C3)ccc2N1 (centres undefined) | -0.647% (inactive) | –
O=C(COc1ccc(/C=N/NS(=O)(=O)c2ccccc2)cc1)NCCc1ccccc1 | -1.37% (inactive) | –
COc1cc(OC)c2c(c1)OC(=O)CC2c1cc(OC)c(OC)c(OC)c1 (centres undefined) | -10.1% (inactive) | –
COCCCNC(=O)c1c(NC(=O)c2cc(=O)c3cc(C)c(C)cc3o2)sc2c1CCCC2 | -1.74% (inactive) | –
CCOCCCNC(=O)c1c(NC(=O)Cc2coc3c(C)c(C)ccc23)sc2c1CCC2 | -26.7% (inactive) | –
Cc1ccc(NN=Nc2nc3c([nH]2)c(=O)n(C)c(=O)n3C)cc1 | – | 14.1 µM (active)
NC(=O)c1ccc(CN2CCC(Cc3ccccc3)CC2)cc1 | -11.7% (inactive) | –
C=CCc1cc(C)ccc1OCCCn1ccnc1 | – | 20 µM (active)
Cc1ccccc1Nc1c([N+](=O)[O-])ccc2nonc12 | -24.2% (inactive) | –
COCc1c(N)c(C)nc(Cl)c1C#N | – | 11.2 µM (active)
COc1ccc(NC(=O)C(=O)NCc2ccco2)cc1 | -10.1% (inactive) | –
CC(Sc1nnnn1C)C(=O)NC(=O)NC1CCCCC1 (centres undefined) | -15.8% (inactive) | –
CC(C)CC(=O)N1CCN(Cc2cccc(Cl)c2)CC1 | – | 44.7 µM (active)
COc1cccc(Nc2nc3ccccc3c3nncn23)c1 | 8.56% (inactive) | –
CCOc1cc(CNC(=O)c2sc3ncnc(N(C)C4CCCCC4)c3c2C)ccc1OC | -26% (inactive) | –
COCCCNC(=O)c1ccc(NC(=O)c2nsc3ccccc23)cc1 | 5.52% (inactive) | –
COc1ccc(Nc2ncc(C(=O)Nc3cc(C)ccc3OC)c3ccccc23)cc1 | 0.341% (inactive) | –
CC1CCCCN1S(=O)(=O)c1ccc(C(=O)Nc2nnc(-c3cccs3)o2)cc1 (centres undefined) | -1.53% [at 11.4 µM] (inactive) | –
COc1ccc(C(C(=O)NC(C)(C)C)N(Cc2ccc(F)cc2)C(=O)CCC(=O)Nc2cc(C)on2)cc1 (centres undefined) | -19.1% (inactive) | –

SMILES | activity change, negative = inhibition | Potency
O=C(Nc1ccccc1Cl)N1CCC(CN2CCCC2)CC1 | -21.8% (inactive) | –
COc1cccc(OC)c1C(=O)Nc1nnc(C(C)C)s1 | -3.66% (inactive) | –
Cc1cc(C)nc(NS(=O)(=O)c2ccc(NC(=O)c3cc(=O)c4ccc(C)c(C)c4o3)cc2)n1 | -26.7% (inactive) | –
COc1ccc(C2/C=C\CN(Cc3ccco3)C(C)C(=O)N2Cc2ccc(F)cc2)cc1 (centres undefined) | -26.2% (inactive) | –
CCc1ccc(NC(=O)CN2C(=O)CCSc3ccc(S(=O)(=O)N4CCCC4)cc32)cc1 | -8.95% (inactive) | –
CCOC(=O)c1ccc(NC(=O)Cn2c(=O)cc(C)c3c(C)nn(-c4cccc(F)c4)c32)cc1 | -6.67% (inactive) | –
CNCC(O)CN1CCN(c2ccccc2OC)CC1 (centres undefined) | -8.45% (inactive) | –
COc1ccccc1C1/C(=C(/O)c2ccc(C)cc2)C(=O)C(=O)N1Cc1ccco1 (centres undefined) | -7.61% (inactive) | –
Cc1c(C(=O)NCc2ccccc2Br)oc2ccc3c(c12)C(=O)CC(C)(C)O3 | -20.7% (inactive) | –
COc1ccc(OC)c(CNC(=O)Cn2nc(C)c3c(C)n(-c4ccc(C)cc4)nc3c2=O)c1 | – | 35.5 µM (active)
O=C(CCCn1c(=O)c2cccn2c2cccnc21)NCc1ccc(F)cc1 | -6.59% (inactive) | –
Cc1csc(NC(=O)CN2CCCCCC2)n1 | – | 1.58 µM (active)
Cc1cc(C=O)c(C)n1-c1ccc(NC2CCCCC2)c([N+](=O)[O-])c1 | – | 17.8 µM (active)
COc1ccccc1CNS(=O)(=O)c1cc(Br)cc2c1N(C(C)=O)C(C)C2 (centres undefined) | -4.44% (inactive) | –
Cn1nc(-c2ccccc2)c(-c2ccccc2)c(C(=O)Nc2ccc(S(N)(=O)=O)cc2)c1=O | -18.9% (inactive) | –
CSc1ncc(Cl)c(C(=O)Nc2ccc(S(=O)(=O)N3CCCC(C)C3)cc2)n1 (centres undefined) | -21.5% (inactive) | –
COc1ccc(C(=O)c2oc3ccc(Br)cc3c2NC(C)=O)cc1 | -14.3% (inactive) | –
CCOC(=O)c1c(NC(=O)CSc2cn(CCNC(=O)c3cccc(C(F)(F)F)c3)c3ccccc23)sc2c1CCC2 | -19.4% (inactive) | –
O=C(O)CSc1nnc(-c2ccc3c(c2)OCO3)n1-c1ccccc1 | -4.9% (inactive) | –
COc1ccc(/C=C/c2nc(C#N)c(NCc3ccc(F)cc3)o2)cc1OC | -17.6% (inactive) | –
Cc1ccc(CN(C(=O)c2ccccc2[N+](=O)[O-])c2ccccn2)cc1 | -12.6% (inactive) | –
O=C(CCc1nc(CN2CCN(S(=O)(=O)c3ccc(F)cc3)CC2)no1)N1CCCCC1 | -35.2% (inactive) | –
C=CCNC(=O)c1ccc2nc(-c3ccco3)c(-c3ccco3)nc2c1 | -28.5% [at 57.1 µM] (inactive) | –
O=C(c1cc2ccccc2s1)N1CCN(c2ccccn2)CC1 | -5.3% (inactive) | –
